Data published in PubChem BioAssay AID1159580 (chemical genetic matrix, 2015).
Among all 5,500 compounds or so, about 2,000 (36%) were called active. Another 18% or so got no clear call; they are omitted. No stated cut-off is given here; in the data, active means normalized growth mostly below about 0.91 (no sharp cut-off); inconclusive means no clear call, values can overlap the other calls; inactive means mostly above about 0.92. Some of the results follow.

Test: chemical genetic growth profiling, strain panel (AID 1159580);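 further: tested at 20 µM; growth read once vehicle control cultures reached saturation at 30 °C; 1 = growth at the plate median or of vehicle wells; lower values mean less growth of the strain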
Settings: S. cerevisiae deletion strains, growth OD
[1] = locus YAL013W, strain DEP1, hits give low values
[2] = locus YBR229C, strain ROT2, hits give low values
[3] = locus YDL101C, strain DUN1, hits give low values
[4] = locus YDR150W, strain NUM1, hits give low values
[5] = locus YEL061C, strain CIN8, hits give low values
[6] = locus YGR078C, strain PAC10, hits give low values
[7] = locus YHR030C, strain SLT2, hits give low values
[8] = locus YHR087W, strain rtc3, hits give low values
[9] = locus YJR043C, strain POL32, hits give low values
[10] = locus YJR075W, strain HOC1, hits give low values
[11] = locus YLR039C, strain RIC1, hits give low values
[12] = locus YLR058C, strain SHM2 (second series), hits give low values
[13] = locus YLR085C, strain ARP6, hits give low values
[14] = locus YLR262C, strain YPT6, hits give low values
[15] = locus YML094W, strain GIM5, hits give low values
[16] = locus YMR219W, strain ESC1, hits give low values
[17] = locus YMR263W, strain SAP30, hits give low values
[18] = locus YNL128W, strain TEP1, hits give low values
[19] = locus YNL153C, strain GIM3, hits give low values
[20] = locus YNL298W, strain CLA4 (second series), hits give low values
[21] = locus YNL322C, strain KRE1, hits give low values
[22] = locus YNR030W, strain Alg12, hits give low values
[23] = locus YPL055C, strain LGE1, hits give low values
[24] = locus YPL241C, strain CIN2, hits give low values
[25] = locus YPR135W, strain CTF4, hits give low values

Measured: normalized growth

Cc1cccc(NC(=O)c2ccccc2)c1
inactive: [1] 0.961 | [2] 0.958 | [3] 0.991 | [4] 0.974 | [5] 0.945 | [6] 0.951 | locus YGR229C, strain SMI1, hits give low values 0.977 | [7] 0.827 | [8] 0.937 | locus YJL187C, strain SWE1, hits give low values 0.946 | [9] 0.952 | [10] 0.913 | locus YKL190W, strain CNB1, hits give low values 0.988 | [11] 0.809 | [12] 0.981 | [13] 0.897 | [14] 0.854 | [15] 0.924 | [16] 0.967 | [17] 0.973 | [18] 0.992 | [19] 0.973 | [20] 0.887 | [21] 0.98 | [22] 0.951 | [23] 0.971 | [24] 0.91 | [25] 0.798

Cc1oc(C(C)(C)C)cc1-c1cc(NC(=O)c2ccccc2)n[nH]1
inactive: locus YAR019C, strain CDC15, hits give low values 0.965 | locus YBL105C, strain PKC1, hits give low values 0.98 | locus YBR135W, strain CKS1, hits give low values 0.974 | locus YBR136W, strain MEC1, hits give low values 0.975 | locus YBR160W, strain CDC28, hits give low values 0.97 | locus YDL017W, strain CDC7, hits give low values 0.99 | locus YDL028C, strain MPS1, hits give low values 0.948 | [3] 0.994 | locus YDL108W, strain KIN28, hits give low values 0.972 | locus YDL132W, strain cdc53, hits give low values 0.993 | locus YDL214C, strain PRR2, hits give low values 0.913 | locus YDR052C, strain DBF4, hits give low values 0.984 | locus YDR054C, strain cdc34, hits give low values 0.966 | locus YDR226W, strain ADK1, hits give low values 0.962 | locus YDR477W, strain SNF1, hits give low values 0.924 | locus YER123W, strain YCK3, hits give low values 0.885 | locus YER133W, strain GLC7, hits give low values 0.957 | locus YFL009W, strain cdc4, hits give low values 0.951 | locus YFL029C, strain CAK1, hits give low values 0.962 | locus YFR003C, strain YPI1, hits give low values 0.988 | locus YFR019W, strain FAB1, hits give low values 0.921 | locus YFR028C, strain CDC14, hits give low values 0.961 | locus YGR040W, strain KSS1, hits give low values 0.94 | locus YGR052W, strain FMP48, hits give low values 0.93 | locus YGR092W, strain DBF2, hits give low values 0.743 | locus YHR079C, strain IRE1, hits give low values 0.695 | locus YHR082C, strain KSP1, hits give low values 0.81 | locus YHR205W, strain SCH9, hits give low values 0.849 | locus YIL147C, strain SLN1, hits give low values 0.966 | locus YJL095W, strain BCK1, hits give low values 0.822 | locus YJL128C, strain PBS2, hits give low values 0.908 | locus YJL157C, strain FAR1, hits give low values 0.909 | locus YJR016C, strain ILV3, hits give low values 0.981 | locus YJR066W, strain TOR1 (second series), hits give low values 0.883 | locus YJR066W, strain TOR1, hits give low values 0.798 | locus YKL048C, strain ELM1, hits give low values 0.943 | locus YKL067W, strain YNK1, hits give low values 0.899 | locus YKL101W, strain HSL1, hits give low values 0.878 | locus YKL193C, strain SDS22, hits give low values 0.98 | locus YKL203C, strain TOR2, hits give low values 1.01 | locus YLR133W, strain CKI1, hits give low values 0.911 | locus YLR403W, strain SFP1, hits give low values 0.925 | locus YML070W, strain DAK1, hits give low values 0.872 | locus YMR001C, strain CDC5, hits give low values 0.95 | locus YMR205C, strain PFK2 (second series), hits give low values 0.922 | locus YMR277W, strain FCP1, hits give low values 0.95 | locus YNL006W, strain LST8, hits give low values 0.962 | locus YNL020C, strain ARK1, hits give low values 0.903 | locus YNL161W, strain CBK1, hits give low values 0.976 | locus YNL183C, strain NPR1, hits give low values 0.963 | locus YNL207W, strain RIO2, hits give low values 0.969 | locus YNL222W, strain SSU72, hits give low values 0.969 | locus YNL307C, strain MCK1 (second series), hits give low values 0.876 | locus YOL078W, strain AVO1, hits give low values 0.981 | locus YOL136C, strain PFK27, hits give low values 0.866 | locus YOR061W, strain CKA2, hits give low values 0.91 | locus YOR119C, strain RIO1, hits give low values 0.928 | locus YOR231W, strain MKK1, hits give low values 0.791 | locus YOR329C, strain SCD5, hits give low values 0.981 | locus YPL031C, strain PHO85, hits give low values 0.908 | locus YPL153C, strain RAD53, hits give low values 0.877 | locus YPL204W, strain HRR25, hits give low values 0.883 | locus YPL209C, strain IPL1, hits give low values 0.972 | locus YPR025C, strain CCL1, hits give low values 0.979 | locus YPR106W, strain ISR1, hits give low values 0.969 | locus YPR111W, strain DBF20, hits give low values 0.935 | strain NNK1, hits give low values 0.951 | strain TSCII, hits give low values 0.958
active: [7] 0.611 | locus YLR113W, strain HOG1, hits give low values 0.778 | locus YPL256C, strain CLN2, hits give low values 0.844

Cc1cc(NS(=O)(=O)c2ccc(NC(=O)c3ccccc3)cc2)no1
inactive: [1] 0.988 | [2] 0.995 | [3] 0.979 | [4] 1.03 | [5] 1.03 | [6] 0.984 | [7] 1.03 | [8] 1.01 | [9] 0.983 | [10] 0.992 | [11] 1.02 | [12] 1.02 | [13] 1.05 | [14] 0.986 | [15] 1.02 | [16] 1.01 | [17] 0.916 | locus YMR307W, strain GAS1, hits give low values 1.03 | [18] 1 | [19] 1 | [20] 1 | [21] 1.01 | [22] 1 | [23] 1.03 | [24] 1.02 | [25] 0.991
